# Compound activity deposited in PubChem BioAssay by National Center for Advancing Translational Sciences (NCATS).
# The list is not random: actives were taken first. Their share in the collection is about 18%.
# HepG2 tox: qHTS for Inhibitors of TGF-b: Cytotox Counterscreen | HepG2 CAGA-GFP viability, ATP luminescence, 18 h | Potency, µM (top dose mostly 46.1 µM), actives largely listed as cytotoxic | 410,000 tested, 0.76% active | AID 588856, 2011
#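 HepG2 CAGA-GFP cells (1000/well, DMEM with 1% FBS) received compound, then TGF-beta at 500 pg/mL final, and were incubated 18 hours at 37 degrees C. Viability was read by CellTiter-Glo luminescence. Media-only wells were set as complete cell-killing and DMSO as no toxicity.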
# TGFb SMAD3 inh: qHTS for Inhibitors of TGF-b | Potency, µM (titrated, usually from 46.1 µM), most hits filed as inhibitors | 410,000 tested, 1.2% active | HepG2 CAGA-GFP TGF-b/SMAD3 reporter, GFP fluorescence, 18 h; TGF-beta stimulated, 500 pg/mL final; further: nearly all actives have a fitted effect of over 65% in size
#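 First, reporter cells (HEPG2 CAGA-GFP) rested 2 h at 37 degrees C. Next, compounds were pinned in and TGF-beta added to 500 pg/mL final. After 18 h, GFP was imaged per cell and summed per well.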
# TDP1 cell CPT: qHTS for Inhibitors of human tyrosyl-DNA phosphodiesterase 1 (TDP1): qHTS in cells in presence of CPT; chicken DT40 Tdp1-/-;hTDP1 cells + 20 nM CPT, ATP luminescence, 48 h; Potency, µM (doses to about 46.2 µM), most hits filed as inhibitors; AID 686979, 2013; 420,000 tested, 12% active; further: nearly all actives have a fitted effect of over 55% in size
#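 Chicken DT40 Tdp1-/- cells stably complemented with human TDP1 were seeded at 400 cells/well in medium containing 20 nM camptothecin, exposed to pin-transferred compounds, and grown at 37 °C for at least 48 hr. Viability was read as ATP luminescence.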
# IL-1B inflam inh: qHTS for Inhibitors of Inflammasome Signaling: IL-1-beta AlphaLISA Primary Screen. THP-1 LPS/ATP IL-1B secretion, AlphaLISA, 16 h; stronger effect = lower value. activity change, % at 57.5 µM. 360,000 tested, 4.7% active. AID 743279, 2014; in the data active means activity change below about -50%; inconclusive means mostly about -30% to -49%
#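 Secreted IL-1B measured by AlphaLISA bead assay after 16 h compound exposure of THP-1 cells; compounds (final up to 57.5 uM) added 1 h before LPS (250 ng/mL) and ATP (1.25 mM) stimulation; lower signal means less secretion.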
# TDP1 inh: qHTS Assay for Inhibitors of Tyrosyl-DNA Phosphodiesterase (TDP1). recombinant TDP1, AlphaScreen DNA substrate cleavage. Potency, µM (series often up to 130 µM), most hits filed as inhibitors. 350,000 tested, 0.28% active. AID 485290, 2010; further: nearly all actives have a fitted effect of over 40% in size
# Target sequence (Q9NUW8 whole entry, looked up): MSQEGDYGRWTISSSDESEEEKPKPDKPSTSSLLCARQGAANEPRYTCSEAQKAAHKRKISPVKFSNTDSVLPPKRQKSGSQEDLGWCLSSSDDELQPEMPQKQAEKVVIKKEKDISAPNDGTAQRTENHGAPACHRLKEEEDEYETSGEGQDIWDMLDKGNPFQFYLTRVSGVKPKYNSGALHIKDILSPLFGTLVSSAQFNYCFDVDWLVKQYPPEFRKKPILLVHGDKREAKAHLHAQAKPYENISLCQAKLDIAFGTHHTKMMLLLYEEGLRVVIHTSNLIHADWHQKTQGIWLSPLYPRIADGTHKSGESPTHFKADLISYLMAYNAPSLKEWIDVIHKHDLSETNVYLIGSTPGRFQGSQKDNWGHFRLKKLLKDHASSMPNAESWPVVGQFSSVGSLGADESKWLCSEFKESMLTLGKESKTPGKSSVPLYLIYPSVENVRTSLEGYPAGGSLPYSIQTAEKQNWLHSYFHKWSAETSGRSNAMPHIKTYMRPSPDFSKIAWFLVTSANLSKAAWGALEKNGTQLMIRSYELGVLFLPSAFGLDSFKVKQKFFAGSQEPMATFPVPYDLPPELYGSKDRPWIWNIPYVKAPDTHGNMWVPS
#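 Recombinant human Tdp1 (E. coli-expressed, 1 nM final) preincubated with compounds 15 min at room temperature, then 5'-biotin/3'-phosphotyrosine-FITC DNA substrate (15 nM final) added for 5 min. AlphaScreen beads (10 ug/ml final) added 10 min; cleavage lowers signal.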
# DT40 TDP1 no CPT: qHTS for Inhibitors of human tyrosyl-DNA phosphodiesterase 1 (TDP1): qHTS in cells in absence of CPT | DT40 Tdp1-/- hTDP1 cells, no CPT, ATP luminescence, 48 h | Potency, µM (doses to about 46.2 µM), usual class: inhibitors | 420,000 tested, 15% active; further: nearly all actives have a fitted effect of over 55% in size
#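 Compound effects on proliferation are scored in DT40 Tdp1-/-;hTDP1 cells in the absence of CPT. ATP levels (CellTiter-Glo luminescence) are recorded after a ≥48 hr, 37 °C incubation.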
# Numbers stand for hits; 0 = inactive; ? = inconclusive; - = not tested or not shown; ! = a repeat was not active; [ ] = another dose, or the depositor's remark. Unless noted, the call rests on the fitted dose curve; in most records, active means well fitted curve in the direction sought with a large enough effect; inconclusive means small, poorly fitted or top-dose-only effect, or another doubt; inactive means no such curve, though single readings can be large; an effect the other way counts as inactive or inconclusive.
SMILES,HepG2 tox,TGFb SMAD3 inh,TDP1 cell CPT,IL-1B inflam inh,TDP1 inh,DT40 TDP1 no CPT
CCOC(=O)c1c(C)[nH]c(C)c1S(=O)(=O)N1CCC(C(=O)N2CCN(c3cccc(C)c3)C(C)C2)CC1 (stereo not given),0,0,23µM,-,0,?
Cc1nc(-c2ccccc2)nc2sc(C(=O)c3ccc(F)cc3)c(N)c12,0,0,?,0,0,?
CC1(C)OC(=O)C2(Cc3cc([N+](=O)[O-])ccc3N3CCCCC32)C(=O)O1 (stereo not given),0,0,?,-,-,0
COc1ccc(-c2noc(CCC(=O)N3CCN(c4ccccc4OC)CC3)n2)cc1,0,?,?,0,0,21µM
O=C(O)c1ccccc1NC(=O)C(c1ccccc1)c1ccccc1,0,0,0,0,-,0
CC(=O)Nc1ccc(S(=O)(=O)N(C)CC(=O)OCC(=O)Nc2ccc3c(c2)OCO3)cc1,0,0,0,0,0,0
Nc1ccn([C@@H]2O[C@H](CNCc3cc(Br)ccc3OCc3ccccc3)[C@@H](O)[C@H]2O)c(=O)n1,0,0,0,0,-,0
CCCCN1C(N)=NC[C@@H]1CCCCN,0,0,0,0,-,0
Cc1cc[n+]2c3c(cccc13)CCC2,0,0,20.6µM,0,0,18.4µM
Cc1ccc(CNS(=O)(=O)c2ccc(N3CCCCS3(=O)=O)cc2)cc1,0,0,12µM,-,0,16µM
Fc1cccc(-c2cc3nc4c(c(N5CCOCC5)n3n2)CCCC4)c1,0,0,18.4µM,0,0,?
O=c1c2ccccc2nc(/C=C/c2cccc3ccccc23)n1-c1ccc(F)cc1F,0,0,23µM,-,0,?
CCOC(=O)CC(NC(=O)c1cc2c(=O)n3cccc(C)c3nc2s1)c1ccc(OCC)c(OC)c1 (stereo not given),0,0,0,-,0,0
CCCn1c(=S)[nH]c2cc(C(=O)N3CCN(C(=O)OCC)CC3)ccc2c1=O,0,?,0,0,0,0
Cc1cccc(C(=O)NC2=NC(c3ccc(Cl)cc3)CC(=O)N2)c1 (stereo not given),0,?,0,-,0,0
O=C(N/N=C/C=C/c1ccccc1)c1cccnc1,0,0,20.6µM,0,0,?
COc1ccc(C(N)c2csc(Nc3ccc(C(=O)c4ccccc4)cc3)n2)cc1 (stereo not given),0,?,?,0,-,?
CCCOc1ccccc1Cn1c(=O)oc2ccccc21,0,0,0,0,-,0
CNC(=S)N1CCN(c2ccc([N+](=O)[O-])cc2)CC1,0,?,0,0,0,?
O=C(NCc1ccco1)c1scc2c1OCCO2,0,0,0,0,0,0
CCCN(C(=O)c1cc(S(=O)(=O)N2CCc3ccccc32)cn1C)c1ccc(OCC)cc1,0,?,?,-,0,20.6µM
COc1cc(=O)n2c(c1C(=O)N(C)Cc1nonc1C)CCN(Cc1ccc(C)cc1C)CC2,-,-,0[9.04 µM],-,-,?
Fc1ccccc1N=C1NN=C(c2ccccc2)CS1,0,?,?,-90,0,?
Cc1cc(C(=O)CSc2nc3ccc(Cl)cc3[nH]2)c(C)n1C,0,0,?,0,0,?
Cc1ccc(/C=N/Nc2cc(C)nc(N3CCOCC3)n2)cc1,0,0,0,0,0,?
SMILES,HepG2 tox,TGFb SMAD3 inh,TDP1 cell CPT,IL-1B inflam inh,TDP1 inh,DT40 TDP1 no CPT
Cc1ccc2nc(-c3ccc(NC(=O)COC(=O)c4ccc(Br)o4)cc3)sc2c1,0,0,?,0,0,?
CNS(=O)(=O)c1ccc2ccccc2c1,0,0,0,0,0,0
COc1ccc(Nc2nc(Nc3ccc(OC)cc3OC)nc(N3CCOCC3)n2)c(OC)c1,0,0,15µM,-,-,13µM
COc1cc2nc(Cl)nc(NC3CCN(C)CC3)c2cc1OC,-,-,11µM,-,-,?
COc1ccc(/C=C/CN2CCCC(CCC(=O)NCc3ccc(F)c(F)c3)C2)cc1 (stereo not given),0,?,?,-84,0,16µM
Cn1c(CN2CCOCC2)nnc1SCC(=O)Nc1cccc(C(F)(F)F)c1,0,0,0,0,0,0
CN1C(=O)CC(C)(c2ccccc2)C1=O (stereo not given),-,-,0,-,-,0
CCC(C)NC(=O)c1sc2nc(C)c(C(=O)Nc3ccc(C)cc3C)c(-c3ccccc3Cl)c2c1N (stereo not given),0,0,14.6µM,-,0,?
COc1ccc(C(=O)Nc2ccc(C)cc2C(=O)c2ccccc2)cc1,0,0,0,-73,0,0
CC1(C)C[C@@H](O)CC2(C1)C[C@]1(C)CC(O)[C@H]2C(C)(C)C1 (stereo not given in full),0,?,?,0,-,0
CCOc1ccccc1-c1cc(-c2n[nH]c(=S)n2CC)c2ccccc2n1,0,?,?,0,0,18µM
Cc1c(C(=O)Nc2ccc(Br)cc2)cnn1C,0,0,0,0,0,0
N#Cc1ccccc1CN1C(=O)S/C(=C/c2cccn2-c2ccc(C(=O)O)cc2)C1=O,0,0,0,0,14µM,0
Cc1nc(NC(=O)C(C)(C)C)sc1C(=O)Cn1cc(CCCC#N)nn1,-,-,0,0,-,0
COc1ccc(OC)c(NC(=O)c2nc(SCc3ccccc3F)ncc2Cl)c1,0,0,10µM!,-,0,14µM!
CC(=O)N1CCN(C(=O)CNc2cc(C(F)(F)F)ccc2OCC(F)(F)F)CC1,0,0,0,-57,0,0
COCc1[nH]nc2c1C(c1ccc(F)cc1F)C(C#N)=C(N)O2 (stereo not given),0,0,0,?,0,0
COc1ccc(N2CCN(C(=O)NC(=O)c3ccc(Cl)cc3)CC2)cc1,0,0,?,0,0,0
Cc1ccc(NC(=O)Nc2ccccc2F)cc1S(=O)(=O)N1CCOCC1,0,0,?,0,0,?
c1ccc(-c2nnc(-c3ccccn3)nc2NC2CCCCC2)cc1,0,?,6.51µM,0,0,5.8µM
